Test results from the supplement of paper PMC13380429.

Test system: Vero E6 infected with SARS-CoV-2
Assay: inhibition of SARS-CoV-2 cytopathic effect; higher = more antiviral protection, active = above 15
Conditions: 48 h

Measured: inhibition of SARS-CoV-2 cytopathic effect

CN1CCC[C@@H]1Cc1c[nH]c2ccc(CCS(=O)(=O)c3ccccc3)cc12 [eletriptan]
inactive: 1 nM -0.44% | 8.33 nM 1.24% | 100 nM 2.14% | 833.33 nM -1.16% | 10000 nM -2.89%

N=C1CCCN1Cc1[nH]c(=O)[nH]c(=O)c1Cl [tipiracil]
inactive: 1 nM 2.52% | 8.33 nM 2.02% | 100 nM 0.58% | 833.33 nM -1.37% | 10000 nM 2.84%

O=[N+]([O-])c1cnc(Sc2nnc(O)n2-c2ccc3c(c2)OCCO3)s1
inactive: 1 nM 0.17% | 8.33 nM 0.75% | 100 nM 1.8% | 833.33 nM 0.05% | 10000 nM -17.7%

CC(=O)Nc1ccc(C(=O)O)cc1 [acedoben]
inactive: 1 nM -1.13% | 8.33 nM 3.16% | 100 nM 1.58% | 833.33 nM 0.73% | 10000 nM 3.31%

Cc1ccc(C(=O)c2cc(O)c(O)c([N+](=O)[O-])c2)cc1 [tolcapone]
inactive: 1 nM -5.06% | 8.33 nM -3.82% | 100 nM -4.1% | 833.33 nM 0.66% | 10000 nM 1.15%

CCc1ccccc1OC[C@@H](O)CN[C@H]1CCCc2ccccc21
inactive: 1 nM -1.78% | 8.33 nM -0.44% | 100 nM -3.44% | 833.33 nM -0.6% | 10000 nM -4.25%

COc1cc([S+](C)[O-])ccc1-c1nc2cccnc2[nH]1 (stereo not given) [sulmazole]
inactive: 1 nM -0.6% | 8.33 nM 3.93% | 100 nM 0.23% | 833.33 nM -1.34% | 10000 nM -0.68%

COc1ccc(O)cc1 [mequinol]
inactive: 1 nM 2.15% | 8.33 nM -1.51% | 100 nM 2.67% | 833.33 nM 1.18% | 10000 nM 2.53%

C1CCC(C(CC2CCCCN2)C2CCCCC2)CC1 (stereo not given) [perhexiline]
inactive: 1 nM 0.59% | 8.33 nM 4.47% | 100 nM 2.39% | 833.33 nM 0.87%
active: 10000 nM 48.5%

C[C@H](NC(=O)c1sccc1OCc1ccc(Cl)cc1)c1ccccc1
inactive: 1 nM -2.57% | 8.33 nM -2.87% | 100 nM -1.08% | 833.33 nM -1.14% | 10000 nM -0.53%

CCC(=O)N1CCN(c2ccc(-n3c(=O)ccc4cnc5ccc(-c6cnc7ccccc7c6)cc5c43)cc2C(F)(F)F)CC1 [torin-1]
inactive: 1 nM 1.59% | 8.33 nM -1.08% | 100 nM 0.88% | 833.33 nM -0.28% | 10000 nM -0.2%

CCO[C@@H](Cc1ccc(OCCn2c(C)ccc2-c2ccc(SC)cc2)cc1)C(=O)O [saroglitazar]
inactive: 1 nM 1% | 8.33 nM -0.85% | 100 nM -1.26% | 833.33 nM 0.64% | 10000 nM 1.31%

C[S+]([O-])c1ccc(-c2nc(-c3ccc(F)cc3)c(-c3ccncc3)[nH]2)cc1 (stereo not given)
inactive: 1 nM -0.95% | 8.33 nM 1.29% | 100 nM -1.08% | 833.33 nM -1.33% | 10000 nM 4.9%

Cc1cc(C)c(N(Cc2ccccc2)S(=O)(=O)c2ccc(OCCNC(=O)c3cc4ccccc4o3)cc2)c(C(=O)NO)c1
inactive: 1 nM -0.99% | 8.33 nM 0.92% | 100 nM -1.74% | 833.33 nM -1.22% | 10000 nM -6.93%

CC(C)C[C@H](NC(=O)[C@H](CCc1ccccc1)NC(=O)CN1CCOCC1)C(=O)N[C@@H](Cc1ccccc1)C(=O)N[C@@H](CC(C)C)C(=O)[C@@]1(C)CO1 [carfilzomib]
inactive: 1 nM -1.68% | 8.33 nM -2.43% | 100 nM 11.4% | 10000 nM 10.2%
active: 833.33 nM 34.9%

CN1CCc2c(c3ccccc3n2Cc2ccc(C(=O)NO)cc2)C1 [tubastatin-A]
inactive: 1 nM -0.32% | 8.33 nM 0.16% | 100 nM 1.09% | 833.33 nM -1.27% | 10000 nM -6.46%

O=c1c(-c2ccc(O)cc2)coc2c([C@@H]3O[C@H](CO)[C@@H](O)[C@H](O)[C@H]3O)c(O)ccc12 [kakonein]
inactive: 1 nM -2.72% | 8.33 nM -3.42% | 100 nM -3.81% | 833.33 nM -5.79% | 10000 nM -6.74%

O=C(OCCN1CCOCC1)C1(c2ccccc2)CCCCC1
inactive: 1 nM 3.24% | 8.33 nM 2.9% | 100 nM 1.04% | 833.33 nM 4.21% | 10000 nM 1.59%

CCn1c(=O)[nH]c2ccccc21
inactive: 1 nM -3.62% | 8.33 nM -3.46% | 100 nM -3.83% | 833.33 nM -3.63% | 10000 nM -3.51%

CN(C)CC/C=C1/c2ccccc2COc2ccccc21 [doxepin]
inactive: 1 nM -0.79% | 8.33 nM 1.36% | 100 nM 1.85% | 833.33 nM -1.94% | 10000 nM -2.1%

CN1CCN(CCOc2cc(OC3CCOCC3)c3c(Nc4c(Cl)ccc5c4OCO5)ncnc3c2)CC1 [saracatinib]
inactive: 1 nM 0.37% | 8.33 nM -0.91% | 100 nM 0.04% | 833.33 nM -7% | 10000 nM -12.3%

Cn1ccc2cc3c(cc21)CCN3C(=O)Nc1cccnc1
inactive: 1 nM 1.1% | 8.33 nM 0.1% | 100 nM 1.8% | 833.33 nM 0.79% | 10000 nM 2.05%

C[C@@H](O)[C@H]1C(=O)N2C(C(=O)O)=C([C@H]3CCCO3)S[C@H]12 [faropenem]
inactive: 1 nM -0.32% | 8.33 nM -0.11% | 100 nM 1.66% | 833.33 nM 0.92% | 10000 nM 1.61%

Cc1[nH]c2ccc(O)cc2c1CCN [2-methyl-5-hydroxytryptamine]
inactive: 1 nM -3.47% | 8.33 nM -2.58% | 100 nM -4.33% | 833.33 nM -12.8% | 10000 nM -2.37%

NC(=O)CCCCC1CCSS1 (stereo not given) [lipoamide]
inactive: 1 nM 1.2% | 8.33 nM 1.81% | 100 nM -0.52% | 833.33 nM -3.3% | 10000 nM 3.78%

Cc1cc(OCCN2CCOCC2)nn1-c1ccc2ccccc2c1
inactive: 1 nM -2.51% | 8.33 nM -1.6% | 100 nM -2.06% | 833.33 nM 0.03% | 10000 nM 1.91%

CC1=C(C(=O)O)N2C(=O)[C@@H](NC(=O)[C@H](N)c3ccccc3)[C@H]2SC1 [cephalexin]
inactive: 1 nM 2.47% | 8.33 nM 0.37% | 100 nM 0.73% | 833.33 nM -1.01% | 10000 nM -3.66%

CN(C)c1ccc(-c2nc3c(N4CCN(CC(=O)Nc5nccs5)CC4)c(Cl)cnc3[nH]2)cc1
inactive: 1 nM 0.9% | 8.33 nM -0.82% | 100 nM -1.07% | 833.33 nM 0.5% | 10000 nM 13.9%

CN(C)C(=O)Oc1cc(OC(=O)N(C)C)cc(C(O)CNC(C)(C)C)c1 (stereo not given) [bambuterol]
inactive: 1 nM -2.95% | 8.33 nM -0.79% | 100 nM -1.68% | 833.33 nM -1.56% | 10000 nM -1.86%

CC#CCn1c(N2CCC[C@@H](N)C2)nc2c1c(=O)n(Cc1nc(C)c3ccccc3n1)c(=O)n2C [linagliptin]
inactive: 1 nM 0.74% | 8.33 nM -3.62% | 100 nM -0.93% | 833.33 nM -3.72% | 10000 nM -11.3%

CNC(=O)c1cnn(-c2nc(N)c3ncn([C@@H]4O[C@H](CO)[C@@H](O)[C@H]4O)c3n2)c1 [regadenoson]
inactive: 1 nM 1.53% | 8.33 nM 0.87% | 100 nM 3.4% | 833.33 nM -1.38% | 10000 nM -0.12%

COC(=O)N/N=C/c1c[n+]([O-])c2ccccc2[n+]1[O-] [carbadox]
inactive: 1 nM -0.14% | 8.33 nM -0.55% | 100 nM 0.99% | 833.33 nM -11.6% | 10000 nM 0.87%

Cc1cc(SCc2sc(-c3ccc(C(F)(F)F)c(F)c3)nc2C)ccc1OCC(=O)O
inactive: 1 nM 0.88% | 8.33 nM 1.12% | 100 nM -2.76% | 833.33 nM -1.29% | 10000 nM -1.19%

Cc1ccc(C(=O)Nc2cccc(C(F)(F)F)c2)cc1Nc1nc(-c2cccnc2)nc2c1cnn2C
inactive: 1 nM -0.06% | 8.33 nM 0.17% | 100 nM 3.74% | 833.33 nM 8.31%
active: 10000 nM 28.1%

OCCN1C[C@H](O)[C@@H](O)[C@H](O)[C@H]1CO [miglitol]
active: 100 nM 52.1%
inactive: 1 nM -4.01% | 8.33 nM -3.41% | 833.33 nM -3.71% | 10000 nM -4.78%

C[N+](C)(C)CCOC(=O)CCC(=O)OCC[N+](C)(C)C [succinylcholine-chloride]
inactive: 1 nM 2.27% | 8.33 nM -1.42% | 100 nM -2.35% | 833.33 nM 0.85% | 10000 nM 0.28%

C#CCN[C@@H]1CCc2ccccc21 [rasagiline]
inactive: 1 nM 0.63% | 8.33 nM -1.47% | 100 nM -1.63% | 833.33 nM -1.24% | 10000 nM -0.6%

CC(C)(C)C(=O)OCOC(=O)[C@@H]1N2C(=O)[C@@H](/N=C/N3CCCCCC3)[C@H]2SC1(C)C [pivmecillinam]
inactive: 1 nM 1.02% | 8.33 nM 0.8% | 100 nM -0.38% | 833.33 nM -0.99% | 10000 nM 0.82%

CC(C)Oc1ccc(Cc2ccc(NC3=NCCN3)cc2)cc1
inactive: 1 nM 0.38% | 8.33 nM 0.26% | 100 nM 2.45% | 833.33 nM 0.98% | 10000 nM -0.97%

CC(C)(O)CS(=O)(=O)Nc1ccc2c(c1)CCN(C(=O)COc1cccnc1)C2 [Nampt-IN-1]
inactive: 1 nM -1.96% | 8.33 nM -2.55% | 100 nM -5.64% | 833.33 nM -15.6% | 10000 nM -25.6%
